# Results reported in PubChem BioAssay.
# Where “and” joins values, the source holds several entries; their conditions need not be identical. Equal values may be shown once. For part of these data: Potency and affinity values are given separately. Calls of active or inactive are those of the source. Unless noted, no stated cut-off is given here; in the data, active means parasite load remaining mostly below about 12% (no sharp cut-off); inactive means mostly above about 10%.
# Experiments:
# [1] = liver-stage malaria parasite growth inhibition, primary screen, cell-based, HepG2, luciferase luminescence, HepG2 viability (AID 624349);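 further: 100% = mean of DMSO negative control wells on the same plate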; conditions: P. berghei liver stage in HepG2, luciferase luminescence, concentration not given here; parasite load remaining: stronger effect = lower value; viability: measured here: HepG2 viability without parasites
# [2] = target: 6-phosphogluconate dehydrogenase, decarboxylating (Homo sapiens) (UniProt P52209); experiment: 6PGD enzyme inhibitors, primary screen, biochemical, human, recombinant enzyme, NADPH absorbance (AID 1159550;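 active means at least 20% inhibition of 6-phosphogluconate dehydrogenase activity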); conditions: recombinant 6PGD, NADPH absorbance 341 nm; at 10 µM; stronger effect = higher value
# 6-phosphogluconate dehydrogenase, decarboxylating (Homo sapiens), sequence (P52209 whole entry, looked up): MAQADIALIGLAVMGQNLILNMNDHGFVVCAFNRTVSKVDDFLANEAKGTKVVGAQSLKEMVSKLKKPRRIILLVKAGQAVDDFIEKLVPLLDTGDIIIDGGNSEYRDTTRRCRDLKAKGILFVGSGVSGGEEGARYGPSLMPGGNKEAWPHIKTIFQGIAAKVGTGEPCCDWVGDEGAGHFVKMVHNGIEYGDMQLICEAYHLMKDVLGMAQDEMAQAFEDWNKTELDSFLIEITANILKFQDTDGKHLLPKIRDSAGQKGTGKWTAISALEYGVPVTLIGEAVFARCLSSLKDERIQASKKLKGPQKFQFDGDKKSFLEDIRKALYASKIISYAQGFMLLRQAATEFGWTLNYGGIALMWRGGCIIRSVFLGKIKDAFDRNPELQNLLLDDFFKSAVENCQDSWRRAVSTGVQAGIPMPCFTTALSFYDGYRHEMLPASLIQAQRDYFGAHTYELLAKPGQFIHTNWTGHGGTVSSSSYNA
# [3] = differential killing of epithelial or mesenchymal cells, primary screen, imaging, PC-3E GFP, TEM4-18 mCherry, co-culture (AID 1345086;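 active means compounds killing one labelled cell type while sparing the other, by normalised counts and ratio limits, not self-fluorescent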;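 on all read-outs here: cells exposed to compound for 72 h before imaging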;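 on red/green cell ratio (normalised): normalised mesenchymal count divided by normalised epithelial count so high means epithelial killing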); conditions: imaging cell counts, at 1 µM; for red/green cell ratio (normalised): actives lie on both sides, counts scaled to control wells, 1 = unselective
# [4] = sensitizers of A549 cells to miR-34 induction, primary screen, imaging, A549 dox-inducible miR-34, nuclei and caspase counts (AID 1347080;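 active means compounds whose cell count with miR-34 switched on is under 0.7 times the count with it off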); conditions: A549 miR-34 inducible, Hoechst nuclei count, 48 h
# [5] = target: Mitogen-activated protein kinase 7 (Homo sapiens) (UniProt Q13164); experiment: ERK5 transactivation activators in reporter cells, primary screen, cell-based, HTS (AID 1508626;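 active means luciferase signal above three times the same-plate solvent-only control wells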;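 further: luciferase driven by Gal4-ERK5 fusion binding five Gal4 sites before minimal TATA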); conditions: HeLa Gal4-ERK5 transactivation, 18 h, at 5 µM, stronger effect = higher value
# Mitogen-activated protein kinase 7 (Homo sapiens), sequence (Q13164 whole entry, looked up, the tested form may be a part): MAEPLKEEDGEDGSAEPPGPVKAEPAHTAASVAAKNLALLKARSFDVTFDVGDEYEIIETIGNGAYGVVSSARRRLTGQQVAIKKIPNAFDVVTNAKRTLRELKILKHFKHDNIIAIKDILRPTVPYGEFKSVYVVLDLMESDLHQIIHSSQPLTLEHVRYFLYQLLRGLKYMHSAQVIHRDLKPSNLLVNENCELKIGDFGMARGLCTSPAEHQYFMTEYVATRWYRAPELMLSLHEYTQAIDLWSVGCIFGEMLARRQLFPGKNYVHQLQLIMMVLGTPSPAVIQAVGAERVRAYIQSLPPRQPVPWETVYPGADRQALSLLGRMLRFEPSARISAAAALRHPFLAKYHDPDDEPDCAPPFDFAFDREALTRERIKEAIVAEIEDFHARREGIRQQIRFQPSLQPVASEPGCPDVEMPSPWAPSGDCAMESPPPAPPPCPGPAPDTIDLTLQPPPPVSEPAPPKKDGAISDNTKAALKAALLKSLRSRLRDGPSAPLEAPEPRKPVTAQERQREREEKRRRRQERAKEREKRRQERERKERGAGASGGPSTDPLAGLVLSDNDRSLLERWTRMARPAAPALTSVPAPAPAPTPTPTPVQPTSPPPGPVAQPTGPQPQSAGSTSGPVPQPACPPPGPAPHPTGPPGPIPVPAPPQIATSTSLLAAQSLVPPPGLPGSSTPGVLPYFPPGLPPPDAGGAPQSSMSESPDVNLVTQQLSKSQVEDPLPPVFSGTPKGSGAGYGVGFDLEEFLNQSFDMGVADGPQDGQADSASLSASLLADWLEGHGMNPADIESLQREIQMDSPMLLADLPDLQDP
# [6] = polyglutamine-triggered caspase-3 activation inhibitors, cell-based (AID 1583); conditions: polyglutamine-induced caspase-3 activation, cell assay; stronger effect = higher value;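 tested at 10 µM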
# [7] = suppressors of polyQ aggregation in yeast, 75Q-TubU reporter (AID 1593); conditions: Yeast 75Q polyglutamine aggregation reporter
# [8] = rescue of polyQ-huntingtin neuronal dysfunction in worms, whole organism, C. elegans mechanosensory neurons, N-terminal huntingtin (AID 1599); conditions: touch response, stronger effect = higher value
# [9] = inhibitors of mitochondrial cytochrome c release, biochemical, purified mitochondria (AID 1603); conditions: stronger effect = lower value;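 further: mouse liver mitochondria challenged with calcium chloride; signal normalized to the plate average as 100%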
# [10] = inhibitors of polyQ protein aggregation (AID 1604); conditions: polyglutamine-induced protein aggregation inhibition assay; stronger effect = higher value; tested at 2.5 µM
# [11] = enhancers of glutamate uptake in motor neurons, MN-1 cell line (AID 1612); conditions: MN-1 motor neuron cells, stronger effect = higher value;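 further: tested at 1 µM final; 0% = mean of DMSO vehicle wells on each plate; positive means more glutamate uptake than control and negative means less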
# [12] = reducers of polyQ inclusions in PC12 cells, cell-based, NGF-treated PC12, GFPQ80 (AID 1614); conditions: PC12 NGF-treated GFP-polyQ80 inclusion reduction;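 further: lower means fewer inclusions and 0 means no inclusions at all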
# [13] = suppressors of polyglutamine aggregation in yeast, 75Q-TubH (AID 1616); conditions: S. cerevisiae 75Q-TubH polyglutamine aggregation suppression; stronger effect = higher value
# [14] = target: NAD(+) hydrolase SARM1 (Homo sapiens) (UniProt Q6SZW1); experiment: SARM1 TIR NADase inhibitors, cell lysate, NAD-Glo luminescence (AID 1508614;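 active means compound whose remaining NAD level is above about 45 nM, limit read from the data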); conditions: SAM-TIR HEK293T lysate NADase, at 1 µM, stronger effect = higher value
# NAD(+) hydrolase SARM1 (Homo sapiens), sequence (Q6SZW1 whole entry, looked up): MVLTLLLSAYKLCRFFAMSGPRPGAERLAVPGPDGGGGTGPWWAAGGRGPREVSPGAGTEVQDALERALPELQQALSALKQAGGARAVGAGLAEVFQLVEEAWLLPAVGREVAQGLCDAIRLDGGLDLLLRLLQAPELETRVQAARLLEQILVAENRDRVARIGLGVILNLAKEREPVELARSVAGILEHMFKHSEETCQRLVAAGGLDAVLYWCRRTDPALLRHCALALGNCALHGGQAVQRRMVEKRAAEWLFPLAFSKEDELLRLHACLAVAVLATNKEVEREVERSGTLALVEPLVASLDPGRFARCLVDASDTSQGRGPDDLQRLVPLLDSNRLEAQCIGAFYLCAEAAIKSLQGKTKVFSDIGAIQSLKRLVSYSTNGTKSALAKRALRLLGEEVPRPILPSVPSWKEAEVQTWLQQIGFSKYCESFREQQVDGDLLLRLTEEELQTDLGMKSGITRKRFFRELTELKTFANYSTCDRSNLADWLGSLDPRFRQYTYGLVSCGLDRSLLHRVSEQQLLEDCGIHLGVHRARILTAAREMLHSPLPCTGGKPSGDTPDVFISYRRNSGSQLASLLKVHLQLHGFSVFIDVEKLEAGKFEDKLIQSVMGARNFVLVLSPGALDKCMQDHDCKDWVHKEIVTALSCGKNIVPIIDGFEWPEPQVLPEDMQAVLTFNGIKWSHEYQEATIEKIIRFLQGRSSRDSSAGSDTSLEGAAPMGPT
# [15] = hESC survival regulators, cell-based (AID 493140; call rule not given here;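 further: cells exposed to compounds for four days before counting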); conditions: human embryonic stem cell survival screen; stronger effect = higher value
# [16] = survival rescue of mitochondrial mutant cells in low glucose, primary screen, MELAS cybrids, Rieske KO mouse fibroblasts, CellTiter-Glo (AID 1508586;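 active means mean z-score across replicates of 1.96 or higher in either the MELAS or the Rieske mutant cell line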;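 further: z relative to plate mean and SD of compound and empty wells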)
# [17] = viability rescue of complex I mutant cybrids, primary screen, cell-based, galactose medium, ATP luminescence (AID 1645843;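 active means z-score of at least 1.8 in each of two replicates, scored against plate mean and spread of sample wells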;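 further: positive z means more ATP and so rescue of galactose-driven cybrid death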); conditions: complex I mutant cybrid cells, 72 h, stronger effect = higher value
# [18] = measured here: epithelial PC-3E GFP cell survival
# [19] = measured here: mesenchymal TEM4-18 mCherry cell survival
# [20] = stronger effect = lower value, cell number ratio, induced over uninduced
# [21] = measured here: relative caspase fold change +Dox/-Dox
# [22] = measured here: total cells with miR-34 induction, stronger effect = lower value
# [23] = measured here: total cells without miR-34 induction
smiles,measurement,setting,value
CO[C@H]1/C=C/O[C@@]2(C)Oc3c(C)c(O)c4c(O)c(c5c(nc6cc(C)ccn65)c4c3C2=O)NC(=O)/C(C)=C\C=C\[C@H](C)[C@H](O)[C@@H](C)C(O)[C@@H](C)[C@H](OC(C)=O)[C@@H]1C (stereo partly drawn),parasite load remaining,[1],51.2% (inactive)
same,viability,[1],113%
same,inhibition,[2],-0.37% (inactive)
same,red/green cell ratio (normalised),[3],1.15 (inactive)
same,normalised cell number,[3]; [18],1.21
same,normalised cell number,[3]; [19],1.39
same,fold change,[4]; [20],0.902 (inactive)
same,fold change,[4]; [21],2.53
same,cell count,[4]; [22],11500
same,cell count,[4]; [23],12700
CCCCC(=O)Oc1ccccc1C(=O)O,inhibition,[2],18.3% (inactive)
same,red/green cell ratio (normalised),[3],0.89 (inactive)
same,normalised cell number,[3]; [18],1.25
same,normalised cell number,[3]; [19],1.11
same,fold change,[4]; [20],0.935 (inactive)
same,fold change,[4]; [21],0.938
same,cell count,[4]; [22],5290
same,cell count,[4]; [23],5650
same,luciferase signal,[5],56 AU (inactive)
C[n+]1cccc(C(=O)[O-])c1,parasite load remaining,[1],79.8% (inactive)
same,viability,[1],103%
same,inhibition,[2],-5.32% (inactive)
same,red/green cell ratio (normalised),[3],0.83 (inactive)
same,normalised cell number,[3]; [18],0.9
same,normalised cell number,[3]; [19],0.75
same,fold change,[4]; [20],0.877 (inactive)
same,fold change,[4]; [21],1.44
same,cell count,[4]; [22],9790
same,cell count,[4]; [23],11200
same,luciferase signal,[5],44 AU (inactive)
CC(=C(CCOP(=O)(O)O)SC(=O)c1ccccc1)N(C=O)Cc1cnc(C)nc1N,inhibition,[6],9.82%
same,score,[7],1.37
same,rescue above control,[8],3.18
same,cytochrome c release ratio,[9],0.86
same,inhibition of aggregation,[10],39.4%
same,glutamate uptake change,[11],18.4%
same,inclusion score,[12],2
same,aggregation suppression score,[13],0.998
same,inhibition,[2],-10.8% (inactive)
same,red/green cell ratio (normalised),[3],0.95 (inactive)
same,normalised cell number,[3]; [18],1.05
same,normalised cell number,[3]; [19],1
same,remaining NAD,[14],10 nM (inactive)
Nc1c2ccccc2nc2ccccc12 (tested in a mixture with another compound),parasite load remaining,[1],2.09% (inactive) and 61.1% (inactive)
same,viability,[1],97.8% and 80.2%
same,inhibition,[2],3.89% (inactive)
same,red/green cell ratio (normalised),[3],0.94 (inactive)
same,normalised cell number,[3]; [18],1.25
same,normalised cell number,[3]; [19],1.17
same,fold change,[4]; [20],1.59 (inactive)
same,fold change,[4]; [21],1.23
same,cell count,[4]; [22],1530
same,cell count,[4]; [23],960
same,remaining NAD,[14],10 nM (inactive)
same,luciferase signal,[5],80 AU (inactive)
CCCCN1CCCCC1C(=O)Nc1c(C)cccc1C (stereo not drawn),inhibition,[6],17%
same,score,[7],1.42
same,rescue above control,[8],-7.52
same,cytochrome c release ratio,[9],0.81
same,inhibition of aggregation,[10],-27.4%
same,glutamate uptake change,[11],1.83%
same,inclusion score,[12],2
same,aggregation suppression score,[13],1.3
same,survival,[15],10.1 (inactive)
same,inhibition,[2],3.83% (inactive)
same,red/green cell ratio (normalised),[3],1.17 (inactive)
same,normalised cell number,[3]; [18],1.13
same,normalised cell number,[3]; [19],1.33
same,z-score,"[16]; MELAS cybrid survival, CellTiter-Glo 48 h, stronger effect = higher value",-0.429 (inactive) and 0.622 (inactive) and -0.162 (inactive)
same,z-score,"[16]; Rieske KO mouse fibroblast survival, CellTiter-Glo 72 h",-0.124 and 0.613 and -0.528
same,remaining NAD,[14],10 nM (inactive)
same,luciferase signal,[5],68 AU (inactive)
same,z-score,[17],0.545 (inactive)
Cn1nnnc1SCC1=C(C(=O)O)N2C(=O)C(NC(=O)C(OC=O)c3ccccc3)C2SC1 (stereo not drawn),inhibition,[6],20.1%
same,score,[7],1.46
same,rescue above control,[8],-9.96
same,cytochrome c release ratio,[9],1.54
same,inhibition of aggregation,[10],91.6%
same,glutamate uptake change,[11],-5.89%
same,inclusion score,[12],2
same,aggregation suppression score,[13],1.26
same,parasite load remaining,[1],85.6% (inactive) and 51.5% (inactive)
same,viability,[1],73.8% and 102%
same,inhibition,[2],0.99% (inactive)
same,red/green cell ratio (normalised),[3],0.82 (inactive)
same,normalised cell number,[3]; [18],1.29
same,normalised cell number,[3]; [19],1.06
same,fold change,[4]; [20],0.922 (inactive)
same,fold change,[4]; [21],2.94
same,cell count,[4]; [22],11600
same,cell count,[4]; [23],12600
O=C1NS(=O)(=O)c2ccccc21,inhibition,[6],13.8%
same,score,[7],0.92
same,rescue above control,[8],-8.57
same,cytochrome c release ratio,[9],0.95
same,inhibition of aggregation,[10],78.3%
same,glutamate uptake change,[11],6.02%
same,inclusion score,[12],2
same,aggregation suppression score,[13],1.22
same,parasite load remaining,[1],95.1% (inactive) and 37.4% (inactive)
same,viability,[1],71.8% and 92.3%
same,inhibition,[2],10.4% (inactive)
same,red/green cell ratio (normalised),[3],1.14 (inactive)
same,normalised cell number,[3]; [18],1.03
same,normalised cell number,[3]; [19],1.17
same,remaining NAD,[14],10 nM (inactive)
same,luciferase signal,[5],40 AU (inactive)
NCC(O)CC(=O)O (stereo not drawn),inhibition,[6],11.2%
same,score,[7],1.7
same,rescue above control,[8],-10.6
same,cytochrome c release ratio,[9],1.09
same,inhibition of aggregation,[10],57.7%
same,glutamate uptake change,[11],9.66%
same,inclusion score,[12],2
same,aggregation suppression score,[13],1.63
same,parasite load remaining,[1],157% (inactive)
same,viability,[1],91.4%
same,inhibition,[2],-18.3% (inactive)
same,red/green cell ratio (normalised),[3],0.75 (inactive)
same,normalised cell number,[3]; [18],1.28
same,normalised cell number,[3]; [19],0.96
same,remaining NAD,[14],10 nM (inactive)
same,luciferase signal,[5],44 AU (inactive)
